Activity calls are given as the source filed them. Rule for the calls: active = hit-call score of the fitted dose curve at least 0.9, where 1 is the maximum; inactive = score below 0.9.
test: ATG_Ets_CIS: Attagene CIS-FACTORIAL HepG2 Assay for human Erythroblast Transformation Specific (ETS) (AID 2282941); conditions: HepG2 ETS cis-reporter transcription, actives raise or lower the signal
Method: ATG_CIS is a cell-based, multiplexed-readout assay that uses HepG2, a human liver cell line, with measurements taken at 24 hours after chemical dosing in a 24-well plate.ATG_Ets_CIS is one of 52 assay component(s) measured or calculated from the ATG_CIS assay. It is designed to make measurements of mRNA induction, a form of inducible reporter, as detected with fluorescence intensity signals by Reverse transcription polymerase chain reaction (RT-PCR) and Capillary electrophoresis technology.Data from the assay component ATG_Ets_CIS was analyzed into 1 assay endpoint. This assay endpoint, ATG_Ets_CIS, was analyzed with bidirectional fitting relative to DMSO as the negative control and baseline of activity. Using a type of inducible reporter, measures of mRNA for gain or loss-of-signal activity can be used to understand the reporter gene at the transcription factor-level as they relate to the gene ETS1. Furthermore, this assay endpoint can be referred to as a primary readout, because this assay has produced multiple assay endpoints where this one serves a reporter gene function. To generalize the intended target to other relatable targets, this assay endpoint is annotated to the dna binding intended target family, where the subfamily is winged helix-turn-helix.
Human liver HepG2 cells are transiently transfected with multiple reporter transcription units (MRTUs) in 6-well plates using FuGene 6 reagent (Roche; 3 ml FuGene/1 mg DNA). The MRTU constructs are regulated by a cis-regulating element (promoter). […] A major difference between the CIS and TRANS system is that in CIS activities of endogenous TFs are measured, whereas the TRANS assay evaluates changes in activities of exogenous, chimeric NR-Gal4 proteins. […] At the end of 24 hour incubation, total RNA was isolated using TriZol reagent (Invitrogen). The isolated RNA is then reverse-transcribed using oligo(dT) primer and Mo-MLV reverse transcriptase (Invitrogen) with DNAse I (Ambion) treatment for 30 min. The one-tenth of the produced cDNA was amplified by PCR using Taq DNA polymerase (Invitrogen) and two reporter sequence-specific primers. The PCR products were fluorescently labeled by primer extension with 6-arboxyfluorescein (6-FAM) 5'-labeled reporter sequence-specific primer (2 min at 95 C, 20 s at 68 C and 10 min at 72 C) and these products were digested with 5U of HpaI (New England Biolabs) for 2h at 37 C. The fragments were purified using Qiaquick PCR columns (Qiagen), analyzed on an ABI 3130xL genetic analyzer (Applied Biosystems) with peak positions identified by using a set of X-rhodamine (ROX)-labeled MapMarker1000 molecular weight standards (BioVentures). The raw capillary electrophoresis data was processed using Attagraph software (Attagene).

outcome, inactive:
CC(C)=CCC[C@H](C)CC=O
CCC(O)CO (stereo not given)
CCCCCCCCCCCCN
CC(C)(Oc1ccc(CCNC(=O)c2ccc(Cl)cc2)cc1)C(=O)O
CC1(C)[C@H](C(=O)OCc2cccc(Oc3ccccc3)c2)[C@@H]1C=C(Cl)Cl
CCCCCCOC(=O)CC
CN(C)C(=N)N=C(N)N
CCCCCCCCCOC(C)=O
C=C(C)C(=O)OCc1ccccc1
CCCCC(CC)COCCC#N (stereo not given)
CC(C)OP(=O)(CP(=O)(OC(C)C)OC(C)C)OC(C)C
O=S(=O)(O)c1cccc2c(S(=O)(=O)O)cccc12
CC(=O)Nc1ccc(C)cc1C
C=C[C@@H](C)CCC=C(C)C
CCCCCCCCCCCCCCCC(=O)O
CC(C)[C@@H]1CC[C@@H](C)CC1=O
CC(=O)OCCC(C)CC(C)(C)C (stereo not given)
CCC/C=C/C=O
CCCCOCCOCCOCCOCCO
CC(C)=CCCC(C)CC=O (stereo not given)
Cc1ccc(C=O)cc1
CC(C)C[C@H]1C(=O)N2CCC[C@H]2[C@]2(O)O[C@](NC(=O)[C@@H]3C=C4c5cccc6[nH]c(Br)c(c56)C[C@H]4N(C)C3)(C(C)C)C(=O)N12
CC(CCO)CCc1ccccc1 (stereo not given)
COCCOCCOCCOCCOCCO
CCCC/C=C\CCCCCCCCCC=O
O=S(=O)(O)NC1CCCCC1
CCC(=O)OCc1ccccc1
OCCOCCOCCOCCO
O=c1oc(=O)c2cc3c(=O)oc(=O)c3cc12
OCCN1CCNCC1
C=CC(=O)OCCOCCOCC
Cc1ccc(O)c(C(C)(C)C)c1
O=C[C@H](O)[C@H](O)[C@H](O)CO
ClCCCl
O=C1C(c2[nH]c3ccc(S(=O)(=O)O)cc3c2O)=Nc2ccc(S(=O)(=O)O)cc21
C=C(C)C1CCC(C)CC1O (stereo not given)
COc1cc(C=O)ccc1OC(=O)C(C)C
O=[N+]([O-])c1ccc(Nc2ccc(Nc3ccccc3)c(S(=O)(=O)O)c2)c([N+](=O)[O-])c1
CCCc1c(OCCCOc2ccc(OCC(=O)O)cc2)ccc(C(C)=O)c1O
CCc1ccc(C=O)cc1

Reference: PubChem BioAssay (EPA / NIEHS)
